# Fam108B inh: Fam108B inhibition, counter-screen for RBBP9 inhibitors. recombinant Fam108B, FP-Rh probe fluorescence polarization. inhibition, % at 9.51 µM. actives 0.33% (n = 300,000). AID 1947;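 active = inhibition above the screen mean inhibition plus 3 SD, computed separately per campaign, cut at about 18% in these data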;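 also: inhibitors lower polarization as less probe binds the enzyme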
# PME-1 primary: blocks human protein phosphatase methylesterase 1; AID 2130; actives 0.53% (n = 320,000); inhibition, % at 5.9 µM; Q9Y570; recombinant PME-1, FP-Rh probe fluorescence polarization;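 active = inhibition above the campaign mean of all compounds plus 3 SD, cut at about 26% in these data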;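 also: competitive labeling of PME-1 active site by serine hydrolase directed probe; 0% = PME-1 with DMSO and 100% = wells lacking PME-1 enzyme; inhibitors block probe labeling so polarization falls and inhibition rises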
# TCR-CD3 inh: blocks the human TCR-CD3 interaction. actives 0.37% (n = 360,000). TAMRA-labeled TCR probe fluorescence, biochemical. inhibition, % at 9.4 µM;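 also: recombinant mutant TCR 2C K166C tagged with TAMRA read by polarization; 0% = receptor in buffer alone and 100% = receptor with positive control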
# SIAE primary: blocks human sialic acid acetylesterase | Q9HAT2 | SIAE FP-Rh probe binding, fluorescence polarization | inhibition, % at 9.66 µM | actives 0.69% (n = 370,000);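 active = inhibition above a cutoff: mean of compounds within the control limits plus 3 SD of those, cut at about 17% in these data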;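 also: 0% = plate median of compound wells and 100% = probe without SIAE protein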
# PRMT1 FP inh: blocks human protein arginine methyltransferase 1. inhibition, % at 2.79 µM. Q99873. AID 652257. recombinant PRMT1, activity-based probe fluorescence polarization. actives 1.3% (n = 370,000);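 active = inhibition above about 21% made by adding two undisclosed values, limit read from the data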
# Target sequence (Q99873 whole entry, looked up): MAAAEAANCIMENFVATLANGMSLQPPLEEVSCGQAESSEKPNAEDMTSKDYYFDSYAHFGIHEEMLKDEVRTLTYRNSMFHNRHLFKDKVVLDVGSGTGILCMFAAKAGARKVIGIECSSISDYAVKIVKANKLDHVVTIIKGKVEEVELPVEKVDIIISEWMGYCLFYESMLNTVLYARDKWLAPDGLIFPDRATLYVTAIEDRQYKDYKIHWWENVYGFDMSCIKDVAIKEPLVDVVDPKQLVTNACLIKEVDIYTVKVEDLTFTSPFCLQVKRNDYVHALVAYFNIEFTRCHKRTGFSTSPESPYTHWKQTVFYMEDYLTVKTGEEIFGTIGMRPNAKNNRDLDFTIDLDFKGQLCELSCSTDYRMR
# PAD4 FP inh: blocks human protein arginine deiminase 4; recombinant PAD4, RCA probe fluorescence polarization; inhibition, % at 6.36 µM; actives 0.41% (n = 330,000); AID 485272;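 active = percent inhibition above a cutoff equal to the mean of all tested compounds plus 3 SD, cut at about 15% in these data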;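 also: 0% = PAD4 with RCA probe and DMSO and 100% = probe without PAD4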
# BSA probe FL: interferes with TAMRA-BSA probe, flagging TCR-CD3 hits; TAMRA-labeled BSA probe fluorescence counterscreen; actives 10% (n = 1,200); shares compounds with TCR-CD3 inh; AID 652035; inhibition, % at 9.4 µM; in the data active = inhibition above about 23%;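 also: 0% = buffer low control and 100% = reference high control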
# TCR-CD3 inh conf: TCR-CD3 interaction inhibition, confirmation. shares compounds with TCR-CD3 inh. TAMRA-labeled TCR probe fluorescence binding assay. inhibition, % at 9.4 µM. actives 48% (n = 1,200). AID 652036
# An asterisk follows results filed as active; · = no result shown. This is a sample that favours compounds with a hit; in the whole collection about 2.6% have one here. Rule as the data show it, unless noted: active = inhibition above about 19%; inactive = the rest.
SMILES,Fam108B inh,PME-1 primary,TCR-CD3 inh,SIAE primary,PRMT1 FP inh,PAD4 FP inh,BSA probe FL,TCR-CD3 inh conf
CCC[C@H]1[C@@H](NC(=O)c2ccc(C)cc2)CC[C@@]23CCCN2C(=O)CCC[C@@H]13,·,·,·,-1,3,·,·,·
CCN1CCN(Cc2ccc(NC(=O)c3ccc(C)c(NC(=O)c4cc(-c5ccc(Br)cc5)n[nH]4)c3)cc2C(F)(F)F)CC1,-28,-42,26*,-57,-1,1,8,8
Cc1ccccc1CC(=O)N1CCC(n2nnc3ncccc32)CC1,·,·,·,1,3,·,·,·
COC(=O)c1cc(-c2cccc(OCc3ccccc3)c2)c(=O)n2c1CCC2,·,·,·,-2,4,·,·,·
Cc1ccccc1SCC(=O)NNC(=O)c1ccccc1O,-4,5,21*,9,0,-2,-19,20*
O=c1cc(-c2ccc(O)c(O)c2)oc2ccc3ccccc3c12,·,·,56*,4,5,·,-6,48*
Cc1ccc2nc(-c3ccc(O)c(O)c3)cn2c1,0,-4,54*,12,2,-4,-3,28*
O=C1N=C(N2CCCCC2)SC1=C1CCCCC1,1,-4,0,-1,8,-6,·,·
Cc1cccc(C(=O)NNC(=O)c2ccco2)c1O,4,-1,19*,13,0,0,-5,12
O=C(NNC(=O)c1ccc2ccccc2c1O)c1ccccc1Cl,-2,0,29*,15,6,-1,-5,35*
O=C(NC(=S)NNC(=O)c1cccs1)c1ccccc1,2,-3,22*,5,4,6,1,25*
O=C(CCCn1c(SCC(=O)c2ccc(O)c(O)c2)nc2ccccc2c1=O)NCC1CCCO1 (stereo not given),-3,3,21*,8,7,-4,-16,40*
O=C(NNC(=O)c1ccc2ccccc2c1O)c1cccs1,-2,2,40*,10,-1,2,-2,33*
Cc1cc(C)nc(N/N=C/c2cccc([N+](=O)[O-])c2)n1,-1,-7,-2,-6,2,-1,·,·
O=C(/C=C/c1ccc(O)c(O)c1)NC(=O)c1ccccc1O,-6,-11,24*,1,13,1,-18,21*
O=C(CCc1ccccc1)N[C@H]1[C@@H](O)CCC[C@]12C(=O)N(Cc1ccccc1)c1ccccc12,·,·,·,5,-1,·,·,·
COC(=O)C/C=C/[C@H](C)[C@@H](NC(=O)C(F)(F)F)c1ccccc1Br,·,·,·,2,-2,·,·,·
CCc1ccc(NC(=O)NNC(=O)c2cc3ccccc3cc2O)cc1,-2,-2,18,2,-3,-3,·,·
Nc1nonc1-n1nnc(C(=O)N/N=C/c2cc(Br)ccc2O)c1CNc1ccccc1,-16,-7,11,4,4,5,·,·
Cc1ccc(C2CCC3(CCC(=O)N3CCOC(=O)Nc3cccc(C#N)c3)CC2)cc1 (stereo not given),·,·,·,2,-2,·,·,·
COc1ccc(-n2c(COc3ccc(C)cc3)nnc2SCC(=O)O)cc1,-3,-14,31*,-3,0,-5,13,7
CC1CCCCN1C(=O)CSc1nnc(-c2ccccc2O)o1 (stereo not given),0,3,27*,9,-2,2,13,21*
O=C(CC1CCCC1)NNC(=O)c1ccccc1O,·,·,29*,-1,-1,·,-15,23*
CNC(=S)N/N=C/c1cc(Br)cc(Br)c1O,16,13,40*,7,-1,-3,-12,36*
CCOC(=O)C1=C(C)N=c2s/c(=C\c3ccc(OC(C)=O)cc3)c(=O)n2C1/C=C/c1ccccc1 (stereo not given),-7,-7,-3,-2,0,-10,·,·
SMILES,Fam108B inh,PME-1 primary,TCR-CD3 inh,SIAE primary,PRMT1 FP inh,PAD4 FP inh,BSA probe FL,TCR-CD3 inh conf
CCOC(=O)c1cccc(NC(=O)CN(C)S(=O)(=O)c2ccc(F)cc2)c1,·,·,·,1,-2,·,·,·
CN1CCC(N[C@@H](Cc2ccccc2)C(=O)NCCCc2ccccc2)(C(=O)NCCc2c[nH]c3ccccc23)CC1,·,·,·,4,0,·,·,·
CN1CCN(C(=O)c2cc3c(c(-c4cccc(-c5cccnc5)c4)n2)[C@@H](CCO)N(C(=O)CC2CC2)C3)CC1,·,·,25*,3,3,·,1,0
COC(=O)c1c(C)[nH]c(O)c1C=Nc1ccc(C#N)cc1,1,4,41*,9,10,0,2,6
O=C(NCCCl)NNC(=O)c1cc2ccccc2cc1O,10,-1,19*,10,7,-1,-4,16
CCCSc1nc2sc3c(c2c(=O)[nH]1)CCN(Cc1ccccc1)C3,-9,-19,·,·,·,-10,·,·
C[C@H]1COc2cccc(N3CCSCC3)c2S(=O)(=O)N1C,·,·,·,-4,5,·,·,·
O=C1N2Cc3ccccc3C2CS(=O)(=O)N1CCc1ccccc1 (stereo not given),·,·,·,2,-2,·,·,·
CC[C@@]1(c2ccc(C)cc2)C(=O)N(C(=O)OC)N1C(=O)OC,·,·,·,1,2,·,·,·
COCCn1c(N)c(N(Cc2ccccc2)C(=O)C2CCCC2)c(=O)[nH]c1=O,-6,-9,-2,9,3,-4,·,·
CC(C)CNC(=O)COC(=O)c1c2c(nc3ccccc13)/C(=C\c1cccs1)CC2,·,·,-1,-4,7,·,·,·
C[C@@H]1CN([C@@H](C)CO)C(=O)c2cccc(NC(=O)Nc3cccc4ccccc34)c2O[C@H]1CN(C)S(=O)(=O)c1ccc2c(c1)OCCO2,·,·,·,-5,-1,·,·,·
CCOC(=O)[C@]12CCCCC/C=C\1N(CCc1ccc(Cl)cc1)C(=O)[C@H]2CC(=O)NCc1ccc(C)o1,·,·,·,-15,7,·,·,·
CCN1C(=O)/C(=C/c2cccs2)N(C)C1=S,-2,-2,5,-2,-1,-6,·,·
O=C(/C=C/c1cccs1)c1ccc(NC(=O)c2cccc(Br)c2)cc1,-9,7,42*,-13,-4,-6,3,12
O=C(CCc1nnc(CCCCc2ccccc2)o1)N1CCC(N2CCCC2)CC1,4,5,24*,-1,0,0,2,-1
O=C(O)c1cccc2cccc(-c3c4ccc(=O)c(O)c-4oc4c(O)c(O)ccc34)c12,·,·,66*,36*,32*,·,-21,68*
C[C@@H](c1ccccc1)N1C[C@@H](COCc2ccccc2)Oc2cc(N3CC[C@H](N(C)C)C3)ccc2S1(=O)=O,·,·,2,5,-2,·,·,·
COc1ccc(CCN(Cc2cccs2)S(=O)(=O)c2ccc(F)cc2)cc1OC,·,·,·,-12,-6,·,·,·
O=C(O)c1cccc(N2C(=O)c3cccc4c(Cl)ccc(c34)C2=O)c1,2,0,1,4,1,1,·,·

# Bioassay records as filed in PubChem.
